# From the supplement of paper PMC12340641
# Over roughly 1,000 compounds, “relative growth in counter assay (no AraC = 100%, AraC + DMSO = 0%)” has its median near -1.1; the highest 2% begin near 20. The full list was thinned out, with the highest values kept by preference.
# Test system: HEK293FT dCK*-only
# Assay: relative growth in counter assay (no AraC = 100%, AraC + DMSO = 0%); higher = more growth rescue independent of IKZF1
# Details: compound concentration: 5 uM; AraC concentration: 0.3 uM; overnight pretreatment + 4 days AraC
# Experimental: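 Growth recovery screen of the molecular-glue-like (Specs) library. HEK293FT cells expressing a dCK*-IKZF1 fusion (primary) or dCK* alone (counter) were pretreated overnight with compound at 5 uM, then given 0.3 uM AraC for 4 days. Hoechst nuclei were counted by imaging. Primary: normalised to pomalidomide (100%) and DMSO (0%), mean of 2 replicates. Counter: normalised to no-AraC (100%) and AraC+DMSO (0%), single replicate.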
row,SMILES,relative growth in counter assay
1,COc1cc(NS(=O)(=O)c2ccc(NCc3ccccc3O)cc2)nc(OC)n1,-0.72%
2,CCOC(=O)c1nc[nH]c1C(=O)N1CCOC(c2cccc(Nc3ncc(C)s3)n2)C1 (stereo not drawn),-2.22%
3,Cc1cc(C)nc(NS(=O)(=O)c2ccc(NC(=O)CCN3C(=O)c4ccccc4C3=O)cc2)n1,-7.05%
4,Cc1nc(Nc2cccc(C3CCCN3C(=O)c3cc4ccc(F)cc4[nH]3)n2)sc1C (stereo not drawn),9.01%
5,Cc1ccc2[nH]nc(C(=O)N3CCCC3c3cccc(Nc4nc(C)cs4)n3)c2c1 (stereo not drawn),2.1%
6,Cc1cnc(Nc2cccc(C3CN(C(=O)C4CCCO4)CCO3)n2)s1 (stereo not drawn),-14.9%
7,COc1ccc(Cl)cc1NC(=O)CSc1nnc2c(n1)[nH]c1ccc(F)cc12,5.27%
8,O=C1CCCN1CCOCC(=O)N1CCOC(c2cccc(Nc3nccs3)n2)C1 (stereo not drawn),-1.14%
9,COc1ccc(CCC(=O)N2CCOC(c3cccc(Nc4nc(C)cs4)n3)C2)cc1 (stereo not drawn),19.5%
10,CC(=O)Nc1ccc(S(=O)(=O)Nc2nc(C)cc(C)n2)cc1,-0.14%
11,Cc1cnc(Nc2cccc(C3CN(C(=O)C4CCCC(C)C4)CCO3)n2)s1 (stereo not drawn),-12.6%
12,CCCc1cnc(Nc2cccc(C3CCN(C(=O)C4CCCCN4CCCO)CC3)n2)s1 (stereo not drawn),-21.2%
13,CC(=O)Nc1ccc(S(=O)(=O)Nc2ncccn2)cc1,-1.98%
14,COc1cc(NS(=O)(=O)c2ccc(NC(=O)/C=C/C(=O)O)cc2)nc(OC)n1,2.31%
15,COc1ccc(C(=O)Nc2ccc(S(=O)(=O)Nc3nccc(C)n3)cc2)cc1,-6.7%
16,Cc1cnc(NC(=O)CN2CCC(c3cccc(Nc4ncc(C)s4)n3)CC2)s1,-16.5%
17,CC(=O)N1CCCC1c1csc(Nc2ccccn2)n1 (stereo not drawn),6.68%
18,CC(=O)Nc1ccc(-c2csc(Nc3cccc(C)n3)n2)cc1,5.34%
19,CNC(=O)C(c1cccc(Nc2ncc(C)s2)n1)C1CCN(C(=O)c2cccc(Cl)c2F)CC1 (stereo not drawn),-0.24%
20,COCC(C)NC(=O)CN1CCC(c2cccc(Nc3nccs3)n2)CC1 (stereo not drawn),-1.53%
21,O=C(COc1ccc(F)cc1)N1CCC(c2cccc(Nc3nccs3)n2)CC1,6.47%
22,O=C(NCc1cnc(Nc2cccc(C3CCN(C(=O)C4CCCCC4)CC3)n2)s1)c1cccc(F)c1,-9.34%
23,CC(C)(C)c1ccccc1OCC(=O)Nc1ccc(S(=O)(=O)Nc2ccccn2)cc1,4.41%
24,CC(=O)Nc1ccc(-c2csc(Nc3ccccn3)n2)cc1,15.7%
25,CCCc1cnc(Nc2cccc(C3CCN(C(=O)C4CCCCN4CCO)CC3)n2)s1 (stereo not drawn),-7.08%
26,Cc1cc(C)nc(NS(=O)(=O)c2ccc(Nc3nc(-c4ccc(Cl)cc4)cs3)cc2)n1,-7.62%
27,O=C1c2ccc(Oc3ccc(NC(=O)C(F)(F)F)cc3)cc2C(=O)N1c1ccc(O)cc1,-3.44%

row,SMILES,relative growth in counter assay
1,Nc1ccc(C(=O)N2CCCC2c2cccc(Nc3nccs3)n2)cn1 (stereo not drawn),-0.6%
2,CC(=O)Nc1ccc(C(=O)Nc2ccc(S(=O)(=O)Nc3nccc(C)n3)cc2)cc1,-3.58%
3,Cc1cnc(Nc2cccc(C3CN(C(=O)Cc4ccccc4)CCO3)n2)s1 (stereo not drawn),-5.45%
4,CC(C)(C)c1ccccc1OCC(=O)Nc1ccc(S(=O)(=O)Nc2ncccn2)cc1,-1.93%
5,O=C(O)CCOCCOCCNc1ccc2c(c1)C(=O)N(C1CCC(=O)NC1=O)C2=O (stereo not drawn),-0.35%
6,COc1cc(NS(=O)(=O)c2ccc(NC(=O)c3ccc([N+](=O)[O-])cc3)cc2)nc(OC)n1,4.43%
7,O=C(C1CCCCC1)N1CCOC(c2cccc(Nc3nccs3)n2)C1 (stereo not drawn),-5.66%
8,CNC(=O)C(c1cccc(Nc2ncc(C)s2)n1)C1CCN(C(=O)[C@H](CC(C)C)NC(=O)OC(C)(C)C)CC1 (stereo partly drawn),8.97%
9,O=C(Nc1ccc(S(=O)(=O)Nc2ccccn2)cc1)c1cccc(Cl)c1,-0.42%
10,CCCC(=O)Nc1ccc(S(=O)(=O)Nc2nc(C)cc(C)n2)cc1,-9.14%
11,O=S(=O)(Cc1ccccc1)Nc1ccc(S(=O)(=O)Nc2ncccn2)cc1,5.8%
12,Cc1cc(NS(=O)(=O)c2ccc(NC(=O)c3cc4ccccc4o3)cc2)nc(C)n1,-3.17%
13,Cc1cnc(Nc2cccc(C3CCN(C(=O)C4CCC4)CC3)n2)s1,-21%
14,COc1nccnc1NS(=O)(=O)c1ccc(NC(=S)NC(=O)/C=C/c2cccs2)cc1,8.21%
15,Cc1csc(Nc2cccc(C3CN(C(=O)Cn4nc(C)ccc4=O)CCO3)n2)n1 (stereo not drawn),-2.02%
16,O=C(/C=C/c1ccco1)N1CCCC(c2csc(Nc3ccccn3)n2)C1 (stereo not drawn),11.1%
17,O=C(C1CNCCO1)N1CCC(c2cccc(Nc3ncc(-c4ccccc4)s3)n2)CC1 (stereo not drawn),1.14%
18,O=C(Nc1ccc(S(=O)(=O)Nc2ncccn2)cc1)c1ccc(Br)cc1,1.1%
19,COCC(=O)N1CCC(c2cccc(Nc3nc(C)cs3)n2)CC1,14%
20,Cc1cc(C)cc(OCC(=O)Nc2ccc(S(=O)(=O)Nc3cc(C)nc(C)n3)cc2)c1,7.68%
21,Cc1cccc(OCC(=O)Nc2ccc(S(=O)(=O)Nc3nc(C)cc(C)n3)cc2)c1,-12%
22,Cc1ccc(S(=O)(=O)Nc2ccc(S(=O)(=O)Nc3nccc(C)n3)cc2)cc1,-5.66%
23,Cc1cnc(Nc2cccc(C3CN(C(=O)COc4ccccc4)CCO3)n2)s1 (stereo not drawn),-9.61%
24,Cc1ccc(C(C)(C)C(=O)N2CCCC2c2cccc(Nc3ncc(C)s3)n2)cc1 (stereo not drawn),-21%
25,CCCOc1ccccc1C(=O)Nc1ccc(S(=O)(=O)Nc2nc(C)cc(C)n2)cc1,2.83%
26,COC(=O)C(c1cccc(Nc2ncc(C)s2)n1)C1CCN(C(=O)C2(NC(=O)OC(C)(C)C)CCCCC2)CC1 (stereo not drawn),9.03%
